Among all 2,100 compounds or so, about 770 (37%) were called active.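 The calls were made as follows: active = by-eye trace score of 1 for enhancers or -1 for inhibitors, so actives lie on both sides (some results past the limit were not filed as active); inactive = score 0, or 3 fluorescent, or 4 baseline rise.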 This is one part of the list.

In the assay the target is G protein-activated inward rectifier potassium channel 2 (Homo sapiens) + G protein-activated inward rectifier potassium channel 1 (Homo sapiens) (UniProt P48051+P48549). The experiment in a line: GIRK1/2 thallium flux modulators, retest, confirmation, cell-based, HEK293 rmGlu8/hGIRK1/2, FluoZin-2 (AID 623911). Particulars: HEK293 rmGlu8/hGIRK1/2, thallium flux FluoZin-2; actives lie on both sides; glutamate co-added at its EC20 level.
Chain of G protein-activated inward rectifier potassium channel 2 (Homo sapiens) + G protein-activated inward rectifier potassium channel 1 (Homo sapiens) (P48051 whole entry, looked up): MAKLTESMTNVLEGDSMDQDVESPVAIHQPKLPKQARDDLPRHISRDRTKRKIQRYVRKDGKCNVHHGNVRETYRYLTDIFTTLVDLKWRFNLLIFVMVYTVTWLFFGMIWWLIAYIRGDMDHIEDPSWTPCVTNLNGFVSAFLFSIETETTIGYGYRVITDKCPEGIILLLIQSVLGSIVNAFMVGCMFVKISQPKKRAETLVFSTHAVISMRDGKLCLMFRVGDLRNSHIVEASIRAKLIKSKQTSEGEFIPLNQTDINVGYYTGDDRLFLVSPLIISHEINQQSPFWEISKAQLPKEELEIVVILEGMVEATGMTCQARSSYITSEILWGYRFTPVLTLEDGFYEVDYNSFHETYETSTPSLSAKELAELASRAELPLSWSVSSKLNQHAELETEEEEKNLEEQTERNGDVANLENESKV
Chain of G protein-activated inward rectifier potassium channel 2 (Homo sapiens) + G protein-activated inward rectifier potassium channel 1 (Homo sapiens) (P48549 whole entry, looked up): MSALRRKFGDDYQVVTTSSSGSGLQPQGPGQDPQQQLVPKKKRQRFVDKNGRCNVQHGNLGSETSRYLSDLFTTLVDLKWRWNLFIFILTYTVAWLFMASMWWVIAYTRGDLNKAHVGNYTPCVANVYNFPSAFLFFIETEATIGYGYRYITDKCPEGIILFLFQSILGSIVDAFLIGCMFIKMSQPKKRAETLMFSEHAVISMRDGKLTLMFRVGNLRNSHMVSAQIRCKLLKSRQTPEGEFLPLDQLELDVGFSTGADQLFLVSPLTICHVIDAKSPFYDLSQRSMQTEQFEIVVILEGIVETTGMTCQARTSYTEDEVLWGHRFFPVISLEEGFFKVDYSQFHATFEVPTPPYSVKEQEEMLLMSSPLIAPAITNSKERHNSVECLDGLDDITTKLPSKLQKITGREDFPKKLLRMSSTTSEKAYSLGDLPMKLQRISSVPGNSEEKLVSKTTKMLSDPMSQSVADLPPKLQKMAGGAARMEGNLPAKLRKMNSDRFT
Consider `O=C(O)CCCCCNc1nc2ncn(Cc3ccccc3)c2c(=O)[nH]1`, for which the manual score was 0 (inactive).
As for `Cc1cccc(/C=c2\s/c(=C\C(=O)C(C)(C)C)[nH]c2=O)c1`, the figure is 0 (inactive).
As for `CCCc1cc(-c2n[nH]c(=S)n2Cc2ccccc2)cs1`, the figure is 0 (inactive).
In the case of `CNc1nc(Cl)nc(NC(C)(C)C)n1`, the manual score was 0 (inactive).
To `S=c1nn[nH]n1C12CC3CC(CC(C3)C1)C2` belongs 1 (active).
As for `CCCN(CCC)C(=S)NC(=O)c1ccc(-c2ccccc2)cc1`, the figure is 1 (active); as for `CC1=C(C(=O)Nc2cccnc2)C(c2ccc3c(c2)OCO3)C2=C(CCCC2=O)N1` (stereo unspecified), -0.5 (inactive).
Take `COc1ccc2c(c1)Sc1ccccc1N2CCN(C)C`: the manual score is -1 (active).
As for `Cc1cc(C(=O)N2CCN(CCc3ccccc3)CC2)no1`, the manual score is 0 (inactive).
To `Fc1cccc(C2NN=C(c3ccccc3)S2)c1` (stereo unspecified) belongs 1 (active).
With `CCC(C)NC(=O)CN1C(=O)CC(C)(C)S(=O)(=O)c2ccccc21` (stereo unspecified), the manual score was 0 (inactive).
For `Cc1ccccc1NC(=S)c1nc2ccccc2[nH]1`, the manual score is 1 (active).
As for `O=c1c2cc(Cl)ccc2[nH]c(=S)n1Cc1cccs1`, the figure is 0 (inactive); as for `Cc1ccc(NCC(=O)Nc2cccc(S(=O)(=O)N(C)C)c2)c(Cl)c1`, 0 (inactive); as for `CC(C)COc1ccc(Cc2cnc(N)nc2N)cc1`, 0 (inactive).
As for `Cc1ccc(NC(=O)CSc2nnc(CCNC(=O)OC(C)(C)C)o2)c(C)c1`, the figure is 0 (inactive); as for `CCCCN(CCCC)C(=S)N/N=C/c1c(C)[nH]n(-c2ccccc2)c1=O`, 1 (active); as for `COc1ccc(C(=O)NC(=S)N2CCC(C)CC2)cc1`, 1 (active).
As for `O=C(NC(=S)Nc1ccc2oc(-c3cccnc3)nc2c1)c1cccc(Cl)c1`, the figure is 0 (inactive); as for `c1ccc(-c2nnc3ccc(N4CCCC4)nn23)cc1`, 0 (inactive); as for `Cc1oc(-c2ccccc2)nc1CS(=O)CC(=O)O` (stereo unspecified), 1 (active).
`CCOc1ccc(-n2c(Cc3cc(=O)[nH]c(=O)[nH]3)nnc2SC(C)C(=O)OC)cc1` (stereo unspecified): the manual score was 0 (inactive).
As for `CC1(C)Cc2c(sc3[nH]c(=S)n(Cc4ccco4)c(=O)c23)CO1`, the figure is 1 (active); as for `COc1cccc(NC(=O)Cn2nnc(C(=O)Nc3ccccc3)c2N)c1`, 1 (active); as for `CCC(=O)Nc1nc2ccc3nc(C)sc3c2s1`, 0 (inactive).
Regarding `COC(=O)c1cc(OC)c(OC)cc1NC(=O)Nc1ccc(OC)cc1OC`, the manual score was 0 (inactive).
For `CCc1nnc(NC(=O)CSc2nnc(C3CCCCC3)n2-c2cccc(Cl)c2)s1`, the manual score is 0 (inactive).
As for `O=C(Nc1ccc(-c2nc3ccccc3o2)cc1)c1cc(-n2cnnc2)ccc1Cl`, the figure is 0 (inactive).
To `O=C(Nc1ccccc1)Nc1nccs1` belongs 1 (active).
As for `CC1=NN(/C(=N\c2nnc(C)s2)Nc2ccccc2)[C@H](c2cccc3ccccc23)S1`, the figure is 0 (inactive); as for `O=C(NC(=S)Nc1ccccc1N1CCCCC1)c1ccco1`, 0 (inactive); as for `CC(Nc1nc(N2CCCCC2)nc2ccccc12)c1ccccc1` (stereo unspecified), -1 (active).
Take `CCN(CC)CCn1c(=S)[nH]c2cc(Cl)ccc2c1=O`: the manual score was 0 (inactive).
As for `Fc1ccccc1NC(=S)N/N=C/c1ccccc1Br`, the figure is 0 (inactive); as for `Cc1ccc2cccc(NC(=S)NC(=O)c3ccn(C)n3)c2n1`, 0 (inactive).
Regarding `O=C(NCc1ccc2c(c1)OCO2)C1CCN(Cc2cnn(-c3ccccc3)c2-n2cccc2)CC1`, the manual score was -1 (active).
As for `CC(=O)Nc1ccc(C(=O)CSc2nc3ccc(C)cc3[nH]2)cc1`, the figure is 0 (inactive).
With `COC(=O)c1ccccc1NC(=S)NC(=O)c1ccccc1`, the manual score was 1 (active).
Turning to `CN(CCC#N)C(=O)CSc1ncnc2sc(-c3ccccc3)cc12`, the manual score was 0 (inactive).
As for `CC1CC2=C(CC1/C=N/NC(N)=S)C(C)(C)CCC2` (stereo unspecified), the figure is 0 (inactive).
To `CC1CCc2c(sc(NC(=O)C(=O)NCc3ccco3)c2C#N)C1` (stereo unspecified) belongs 0 (inactive); to `CCCOc1ccc(C(=O)NNC(=S)NC(=O)CC)cc1`, 1 (active).
Regarding `O=C(Nc1ccc(CN2CCOCC2)cc1)c1cc2ccccn2n1`, the manual score was 0 (inactive).
`CCC/C(=N/NC(=O)c1csc(C)c1C)c1ccc(Cl)s1`: the manual score was 0 (inactive).
On to `COc1ccc(-c2nnc3sc(C4CCCCC4)nn23)cc1OC`, for which the manual score is 0 (inactive).
Turning to `CCCSc1nc(C)nc2c1c(=O)n(C)c(=O)n2C`, the manual score was 0 (inactive).
`O=C(Nc1ccc(F)c(F)c1)NC1CCCCC1`: the manual score was 1 (active).
To `CCOc1ccccc1C1CC(=O)NC(SCC)=C1C#N` (stereo unspecified) belongs 0 (inactive); to `COc1ccc(/C=N\NC(=S)SCN2C(=O)C3CCC(C)(C2=O)C3(C)C)cc1` (stereo unspecified), 1 (active); to `COc1ccc(C(=O)CC(=O)C(=O)NCCc2cccc(C)c2)cc1`, 0.5 (inactive).
In the case of `Cc1ccc(C(=O)NNC(=S)Nc2cccc3ccccc23)s1`, the manual score is 0 (inactive).
To `FC(F)(F)c1cnc(NNC(=S)Nc2ccc(Cl)cc2)c(Cl)c1` belongs 1 (active).
On to `O=C(N/N=C\c1ccc(Cl)s1)c1cccs1`, for which the manual score was 1 (active).
For `Cc1ccccc1C(=O)Nc1ccccc1C(=O)N/N=C\c1ccco1`, the manual score was 1 (active).
As to `CCCCNC(=S)N/N=C1\C(=O)c2cccc3cccc1c23`, the manual score is 0 (inactive).
Consider `Cc1ccc2oc(-c3cccc(NC(=S)NC(=O)c4cccs4)c3)nc2c1`, for which the manual score was 0 (inactive).
As for `CCC1(C)OCC(Cn2c3ccccc3c3ccccc32)O1` (stereo unspecified), the figure is 0 (inactive).
Take `O=c1c(-c2ccccc2)nc(-c2ccccc2)cn1O`: the manual score is 1 (active).
To `Cc1ccc(N2CC(C(=O)Oc3cccc(N4C(=O)CCC4=O)c3)CC2=O)cc1` (stereo unspecified) belongs 0 (inactive); to `Cc1ccc(C2CC2C(=O)NNC(=S)Nc2cccc(Cl)c2)cc1` (stereo unspecified), 0 (inactive); to `O=P(CCCCCCCCCP(=O)(c1ccccc1)c1ccccc1)(c1ccccc1)c1ccccc1`, -1 (active).
As for `COC(=O)c1ccc(C)c(NC(=O)CN2C(=O)c3ccccc3S2(=O)=O)c1`, the figure is 0 (inactive); as for `Cc1ccc(/C=N/n2c(-c3cccs3)n[nH]c2=S)cc1`, 1 (active); as for `O=c1c2cc(Br)ccc2nc(-c2cccc(C(F)(F)F)c2)n1O`, 1 (active).
To `COc1ccc(OC)c(Nc2cc(-c3ccccc3)nc(N)n2)c1` belongs -0.5 (inactive); to `Cc1sc2nc(C3CC3)nc(SCC(=O)N3CC(=O)Nc4ccccc43)c2c1C`, 0 (inactive).

Values taken from PubChem BioAssay AID623911 (Vanderbilt High Throughput Screening Facility, 2012).
